# Reference: PubChem BioAssay
# Measured potencies and affinities stand elsewhere. Calls of active or inactive are those of the source.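 Rule for the calls: active = a fitted half-maximal concentration no higher than twice the top valid tested dose, with signal falling as cells die; inconclusive = flat curve between -70% and -30%, or poor fit; inactive = the rest, including signal rising instead of falling.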
# Test: HeLa cell cytotoxicity, dose response, cytotoxicity control, ATP luminescence, cherry-pick samples (AID 687004);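 note: 0% = neutral control median and -100% = staurosporine 10 µM control median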
# Conditions: HeLa viability, ATP luminescence (CellTiter-Glo), 48 h; series mostly up to 26 µM; activity change, negative = cytotoxicity: at the top concentration
row,Structure (SMILES),"activity change, negative = cytotoxicity"
1,C[C@H]1CN([C@@H](C)CO)C(=O)Cc2cc(N(C)C)ccc2O[C@@H]1CN(C)C(=O)Nc1ccc(C(F)(F)F)cc1,1.91% (inactive)
2,CO[C@H]1CN(C)C(=O)c2cc(NC(=O)C3CC3)ccc2OC[C@@H](C)N(Cc2cncnc2)C[C@H]1C,-4.74% (inactive)
3,C[C@@H]1CCCCO[C@H](CN(C)C(=O)CCCN(C)C)[C@@H](C)CN([C@H](C)CO)C(=O)c2cc(NC(=O)Cc3ccccc3)ccc2O1,10% (inactive)
4,C[C@@H]1CCCCO[C@H](CN(C)S(=O)(=O)c2cccs2)[C@@H](C)CN([C@@H](C)CO)C(=O)c2cc(NC(=O)CCC(F)(F)F)ccc2O1,7.84% (inactive)
5,Cc1cccc(C)c1NC(=O)C1CCCN1C(=O)NCc1ccccc1 (configuration not stated),5.9% (inactive)
6,O=C(Nc1ccccc1N1CCOCC1)c1cccc([N+](=O)[O-])c1,-6.75% (inactive)
7,CCN(Cc1ccccc1)C(=O)COc1ccccc1,13.7% (inactive)
